From PubChem
This is one part of a sample in which hits are shown more often than they occur.
Dicer processing = human Dicer pre-microRNA cleavage inhibition. Q9UPY3. cat-ELCCA pre-miR-21 Dicer processing, chemiluminescence; hits give high values. z-score at 25 µM. hit rate 6% among 47,000. AID 1347074; in the data active = z-score above about 3, passing the limit was not always enough;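 note: higher signal means more uncleaved substrate so more Dicer inhibition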
Each line names hits and unclear results; the compound was inactive in the other large screens.

O=C(Nc1nc2ccccc2n1CCN1CCOCC1)C1CCCCC1	none
CN(C)/C=C/C(=O)c1ccc(Cl)cc1	none
CCCn1c(=O)c2c(nc3n2CCN3c2ccc(OC)cc2)n(C)c1=O	none
COc1ccc(NC(=O)N2c3ccccc3Sc3ccccc32)cc1OC	none
Cc1cc(C)nc(SCC(=O)c2ccc(O)c(O)c2)n1	Dicer processing 3.1
O=C(NCc1ccco1)C1CCCN1S(=O)(=O)c1ccc2ccccc2c1 (stereo not drawn)	none
COc1cc(C2N(C(C)=O)N=C(NC(C)=O)N2C(C)=O)cc(OC)c1OC (stereo not drawn)	none
O=S(=O)(c1ccccc1)n1nc(-c2ccccc2)nc1NCc1ccccc1	none
CCNS(=O)(=O)c1ccc(F)cc1	none
COC(=O)c1c(C)[nH]c(C)c1/C=C(\C#N)C(=O)c1ccc(Cl)cc1	none
COc1cccc(Oc2ccc(NC(=O)c3cc4cc(Br)ccc4o3)cn2)c1	Dicer processing 3.1
Cc1cccc(C)c1NC(=S)NNC(=O)c1ccccc1C1=NCCCN1	none
Cc1ccc(C)c(S(=O)(=O)Nc2ccc3oc(C)c(C(=O)O)c3c2)c1	none
N#CCC(=O)NNC(=S)Nc1ccccc1	none
Cc1ncc(S(=O)(=O)Cc2cccs2)c(N)n1	Dicer processing 5.2
N#CC(C#N)=NNc1ccc(F)c(C(F)(F)F)c1	none
COC(=O)c1sc(Sc2ccc(C(F)(F)F)cn2)c2c1CC(C)(C)CC2=O	none
Cn1c(N2CCOCC2)nc2c1c(=O)n(Cc1ccc(F)cc1)c(=O)n2C	none
CCOC(=O)CSC(=S)Nc1ccc(C)cc1C	none
Cn1c(=O)c2c(ncn2Cc2ccc(Cl)cc2)n(C)c1=O	none
CSc1c(CC(=O)Nc2ccccc2)n(C)c2ccccc12	Dicer processing 3.7
COC(=O)c1cc(S(=O)(=O)NCC2CN(Cc3ccccc3)CN(Cc3ccccc3)C2)oc1C	none
CCN(C(=Nc1ccc(Cl)cc1)SC)c1ccccc1	Dicer processing 3.4
O=C1C2ON(c3ccccc3)C(c3ccco3)C2C(=O)N1Cc1ccccc1 (stereo not drawn)	Dicer processing 4.11
Cc1noc(/C=C/c2ccc(N3CCCC3)cc2)c1[N+](=O)[O-]	Dicer processing 3.3
COc1ccc(-c2nnc(N3CCOCC3)c3ccccc23)cc1	none
O=C(O)CCSc1nnc(-c2ccc3ccccc3c2)o1	none
CCOCCOC(=O)C1=C(C)NC2=C(C(=O)CC(C)(C)C2)C1c1ccc(OC)c(OC)c1 (stereo not drawn)	none
CCOC(=O)C(CC)Oc1ccc2c(=O)c(-c3ccc(Cl)cc3)coc2c1 (stereo not drawn)	none
Nc1cccc(-c2nc3cc4sc(-c5cccc(N)c5)nc4cc3s2)c1	none
Cc1ccc(-c2nc(NC(=O)c3cccnc3Oc3ccccc3)sc2C)cc1Cl	none
N/C(=N\NC(=S)Nc1ccccc1C(F)(F)F)c1ccccn1	Dicer processing 4.3
O=C(ON/C=N/c1ncc(-c2ccc(Br)s2)s1)c1ccc([N+](=O)[O-])cc1	none
COc1cc(C2C3=C(CCCC3=O)N(C)C3=C2C(=O)CCC3)ccc1O	none
Cn1c(=O)c2c(nc(Cl)n2Cc2ccc(F)cc2)n(C)c1=O	Dicer processing 3.1
CC(=O)/C(N=Nc1cc(F)c(Br)cc1F)=C(\C)O	none
Clc1ccc(Sc2c(Cl)cncc2Cl)cc1	none
CSc1sc(-c2ccnc(SCCS(=O)(=O)c3ccc(C(F)(F)F)cn3)n2)c(-c2ccccc2)c1C#N	none
Cc1cc(Nc2ccccc2C(=O)O)n(-c2c(Cl)cccc2Cl)n1	none
Cc1cc(C)cc(NC(=O)C2Sc3nnc(C)n3NC2c2ccc(F)cc2)c1 (stereo not drawn)	none
Cn1nc(-c2ccc(S(=O)(=O)N3CCN(CCc4ccccc4)CC3)s2)cc1C(F)(F)F	none
NC1=NC(=O)CC(C(=O)Nc2ccc(Oc3ccc(Cl)cc3)cc2)S1 (stereo not drawn)	none
CCc1ccc(C2c3c(oc4ccccc4c3=O)C(=O)N2c2ccccn2)cc1 (stereo not drawn)	none
CCCS(=O)(=O)c1c(S(=O)(=O)CCC)c2ccccn2c1C(=O)c1ccc(C)cc1	none
COC(=O)C1=C(C)N=C2SCCC(=O)N2C1c1ccc(C)cc1 (stereo not drawn)	none
COCCOC(=O)C1=C(C)NC2=C(C(=O)CC(c3cccs3)C2)C1c1ccsc1 (stereo not drawn)	none
COc1cc(OC)cc(-c2nc(-c3cc4ccc(C)cc4[nH]c3=O)no2)c1	none
Cc1ccc2c(c1)-c1cc(C)nn1C(c1ccc(O)cc1O)N2 (stereo not drawn)	Dicer processing 3.7
CCN(CC)Cc1c(C)[nH]c2ccc(C)cc2c1=O	none
Cc1cc(-c2nnc(SC3CCOC3=O)o2)no1 (stereo not drawn)	none
Cn1sc(=O)c2ccc(S(=O)(=O)NCCc3ccncc3)cc21	none
Cc1cc2nc(-c3ccccc3)cc(C(F)(F)F)n2n1	none
Clc1ccc(-c2nc3ccccc3[nH]2)cc1	none
O=C(Cn1c(=O)sc2ccccc21)Nc1ccc(S(=O)(=O)N2CCOCC2)cc1	none
COCCCNC(=S)NNS(=O)(=O)c1ccc(C)cc1	none
O=C(c1nn2c(c1Cl)NC(c1ccc(Br)cc1)CC2C(F)(F)F)N1CCOCC1 (stereo not drawn)	Dicer processing 3.7
CCC12CN3CC(CC)(CN(C1)C3c1cc(Br)ccc1O)C2=O (stereo not drawn)	none
Cc1ccc(C(=O)Nc2cnc3sc(C(C)C)nn3c2=O)cc1	none
Fc1cc(Br)cc(F)c1NC(=S)Nc1cccc(Cl)c1	none
Cc1ccc(S(=O)(=O)C(CC(=O)c2ccco2)c2ccc(Cl)cc2)cc1 (stereo not drawn)	none
Cc1nc2ccc(NC(=O)Nc3ccccc3)cc2o1	none
Cc1ccc(O)c(C2Nc3c(C)cccc3-c3cc(C)nn32)c1 (stereo not drawn)	Dicer processing 5.7
O=C(OCCSc1ccccn1)c1ccccc1	none
CC(C)(C)C(=O)NCCC1CC1(Cl)Cl (stereo not drawn)	none
COc1ccc(NC(=S)NCCCC2C=NNC2=O)cc1 (stereo not drawn)	none
CCOc1ccc(C2C(C#N)=C3N=C(N)c4ccccc4N3C3=C2C(=O)CCC3)cc1 (stereo not drawn)	none
Cc1cccc(NC(=S)N/N=C\c2cccc3ccccc23)c1C	none
COc1ccc(S(=O)(=O)N(C(=O)c2ccncc2)c2cc3sc(=O)oc3c3ccccc23)cc1	none
CC(=O)N1C(=O)N(C(C)=O)C(O)C1O (stereo not drawn)	none
O=C(c1ccc(N2CCOCC2)nc1)N1CCOCC1	none
Cn1c(=O)n(Cc2ccccc2Br)c2ccccc21	none
CCC12CN3CC(CC)(CN(C1)C3c1ccccc1)C2=O (stereo not drawn)	Dicer processing 5.5
CC(=O)C1C(=O)CC(c2ccc(Cl)cc2)CC1=O (stereo not drawn)	none
COc1cc2ncnc(NC(C)c3ccccc3)c2cc1OC (stereo not drawn)	none
c1ccc2c(c1)CC1OC(CC3=N[C@H]4c5ccccc5C[C@H]4O3)=NC21 (stereo partly drawn)	none
NC(=O)CSc1nnc2ccccn12	none
NN1CC(=O)N(c2ccccc2F)CC1=O	none
O=C(CSc1nc(-c2ccco2)cc(C(F)(F)F)n1)N1CCN(c2cccc(Cl)c2)CC1	none
CCCCc1nc2sc3c(NCCO)ncnc3c2c2c1COC(C)(C)C2	none
O=C(NC1=NCCS1)c1cccs1	none
CC12CN3CC(C)(CN(C1)C3c1ccc(O)c(O)c1)C2=O (stereo not drawn)	none
COc1cc(C=Nc2ccc(N3N=C(C)CC3=O)cc2)ccc1O	none
COc1ccc(C2Oc3c(OC)cccc3C3CC(c4ccccc4O)=NN32)cc1 (stereo not drawn)	none
